Data taken from PubChem BioAssay AID2284324 (EPA ToxCast).
Inconclusive results are not listed. Active and inactive are the calls of the source. The calls were made as follows: active = hit-call score of the fitted dose curve at least 0.9, where 1 is the maximum; inconclusive = response in the unintended direction; inactive = score below 0.9.

System: Japanese medaka Glucocorticoid Receptor (GR), gene 101170451
Experiment: ATG_jmGR_EcoTox2: Attagene TRANS-FACTORIAL EcoTox-2 HepG2 Assay for Japanese medaka Glucocorticoid Receptor (GR)
Protocol: ATG_EcoTox2 is a cell-based, multiplexed assay created by modifying the existing Attagene TRANS-FACTORIAL system to include a panel of nuclear receptors from some or all the following species: human (Homo sapiens), african clawed frog (Xenopus laevis), rainbow trout (Oncorhynchus mykiss), japanese medaka (Oryzias latipes), and zebrafish (Danio rerio). The ECOTOX2-FACTORIAL format uses HepG2, a human liver cell line, with measurements taken at 24 hours after chemical dosing in a 24-well plate. ATG_jmGR_EcoTox2 is one of 29 assay components calculated in the ATG_EcoTox2 assay. It is designed to make measurements of mRNA induction, a form of inducible reporter, as detected with fluorescence intensity signals by Reverse transcription polymerase chain reaction (RT-PCR) and Capillary electrophoresis technology.The assay endpoint ATG_jmGR_EcoTox2 was analyzed in the positive analysis fitting direction relative to DMSO as the negative control and baseline of activity. Using a type of inducible reporter, measures of mRNA for gain-of-signal activity can be used to understand the reporter gene at the transcription factor-level as they relate to the gene for glucocorticoid receptor. Furthermore, this assay endpoint can be referred to as a primary readout, because this assay has produced multiple assay endpoints where this one serves a reporter gene function. […]

| Structure (SMILES) | outcome |
| --- | --- |
| CCCCOCN(C(=O)CCl)c1c(CC)cccc1CC | inactive |
| O=P(Oc1ccccc1)(Oc1ccccc1)Oc1ccccc1 | inactive |
